Screening data deposited in PubChem BioAssay by National Center for Advancing Translational Sciences (NCATS).
HPGD inh – blocks human HPGD enzyme activity | hit rate 4.3% among 150,000 | Potency, µM, actives largely listed as inhibitors | AID 894 | purified HPGD, NADH fluorescence kinetic, PGE2 substrate; active = well fitted inhibition curve with a large enough effect, not every such curve was filed as active; inconclusive = small, poorly fitted or top-dose-only effect, or another doubt; inactive = no such curve, though single readings can be large or run the other way
Target sequence (P15428 whole entry, looked up): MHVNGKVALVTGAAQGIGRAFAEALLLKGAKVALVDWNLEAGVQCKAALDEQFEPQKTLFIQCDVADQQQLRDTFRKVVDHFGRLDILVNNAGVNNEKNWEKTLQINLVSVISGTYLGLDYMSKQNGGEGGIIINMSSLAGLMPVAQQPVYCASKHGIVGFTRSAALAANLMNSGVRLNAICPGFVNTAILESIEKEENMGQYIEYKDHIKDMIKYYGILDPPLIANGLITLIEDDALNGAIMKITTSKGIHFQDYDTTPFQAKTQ
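NADH formation kinetics: reaction with 30 uM PGE2 and 1 mM NAD+ (final), 20 nM enzyme, Tris-HCl pH 8 with Tween 20, after 15 min compound preincubation at room temperature. Fluorescence change, last versus first of five reads.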
HTT cytoprotect – cytoprotection in Huntington HTT-Q103 PC12 cell model; PC12 HTT-Q103 induced, cytoprotection, ATP luminescence, 40 h; Potency, µM (highest dose often 56.4 µM), hits mostly activators; hit rate 0.14% among 230,000; AID 1471; also: nearly all actives have a fitted effect of over 45% in size
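Cells were plated at 1500 per well in phenol red-free DMEM with 5% equine and 5% calf serum. Tebufenozide (100 nM final) and compounds were added, then ATPlite reagent, and luminescence was read.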
IMPase cell inh – membrane-permeable compound that blocks inositol monophosphatase | P97697 | CHO-M1 cells, IP1 accumulation, HTRF TR-FRET ratio | inhibition (IP1 accumulation), % at 46.1 µM | 120,000 tested, under 10 active; active = well fitted curve in the direction sought with a large enough effect in the signal ratio, not every such curve was filed as active; inconclusive = small, poorly fitted or top-dose-only effect, or a change in a side signal; inactive = no such curve, though single readings can be large or run the other way; the % refers to the signal ratio;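 also: cells stimulated with carbachol in lithium chloride buffer; higher means more IMPase inhibition seen as more IP1 and lower FRET ratio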
Target sequence (P97697 whole entry, looked up): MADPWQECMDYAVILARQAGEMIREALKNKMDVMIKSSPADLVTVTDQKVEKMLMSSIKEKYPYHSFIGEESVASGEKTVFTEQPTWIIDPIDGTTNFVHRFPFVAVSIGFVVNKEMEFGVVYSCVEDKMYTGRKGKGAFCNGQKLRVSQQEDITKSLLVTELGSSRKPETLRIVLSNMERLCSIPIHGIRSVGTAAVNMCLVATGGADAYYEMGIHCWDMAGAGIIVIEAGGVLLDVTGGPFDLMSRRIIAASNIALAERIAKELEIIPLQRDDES
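Seeded CHO-M1 cells were dosed with compound at up to 46 uM, stimulated with carbachol for 30 min, then lysed in IP-One detection reagents. Higher IP1 lowers the TR-FRET signal.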
HttQ103 aggreg – mutant huntingtin aggregation inhibition; PC12 HttQ103-GFP aggregates, Acumen cytometry, 40 h; Potency, µM (top dose mostly 46.1 µM), actives largely listed as inhibitors; hit rate 1.1% among 220,000; also: nearly all actives have a fitted effect of over 60% in size
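Huntingtin Q103 exon 1–GFP aggregates in induced PC12 cells (100 nM tebufenozide) were quantified by cytometry from lysates, with compounds dosed in titration.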
IMPase Li cell – membrane-permeable IMPase blocker, potentiated with lithium; AID 1457; CHO-M1 cells, IP1 TR-FRET (IP-One), carbachol + lithium; hit rate 0.35% among 210,000; Potency, µM (top dose mostly 59.4 µM), most hits filed as inhibitors;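 also: IP1 builds up when IMPase is blocked and the TR-FRET signal falls; nearly all actives have a fitted effect of over 50% in size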
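Readout is a homogeneous TR-FRET IP1 immunoassay (Ex 320, Em 665 and 620), where raised cytosolic IP1 lowers signal. Cells were CHO-M1 treated 30 min at 37C with test compounds plus a little lithium; AC50 values came from Hill-equation fitting.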
ALDH1A1 inh – inhibitors of human aldehyde dehydrogenase 1A1; Potency, µM (series often up to 75.3 µM), usual class: inhibitors; hit rate 7.3% among 220,000; Purified ALDH1A1, NADH fluorescence, propionaldehyde substrate; P00352; active = well fitted inhibition curve with a large enough effect, not every such curve was filed as active; inconclusive = small, poorly fitted or top-dose-only effect, or another doubt; inactive = no such curve, though single readings can be large or run the other way
A number is an active result; i = inactive; ? = inconclusive; nt = not tested or not shown; [ ] = dose if it differs, or a comment. Sampled rows, rich in hits. Any-hit rate of the full collection: about 9.4%. Unless noted, calls follow the shape of the dose curve; as a rule, active = well fitted curve in the direction sought with a large enough effect; inconclusive = small, poorly fitted or top-dose-only effect, or another doubt; inactive = no such curve, though single readings can be large; an effect the other way counts as inactive or inconclusive.

SMILES	HPGD inh	HTT cytoprotect	IMPase cell inh	HttQ103 aggreg	IMPase Li cell	ALDH1A1 inh
Cc1cc(C)cc(NC(=O)CCCn2c3ccccc3c(=O)c3ccccc32)c1	nt	nt	i	nt	nt	nt
O=C(c1ccc(Cl)cc1)N1CCC(O)(CSc2ccc(Cl)cc2Cl)CC1	i	i[10 µM]	i[1.84 µM]	10µM	i	22.4µM
Cc1cc(-c2nnc(CCC(=O)N3CCN(Cc4cccc(F)c4)CC3)o2)c(C)o1	nt	i[10 µM]	nt	i[9.22 µM]	i	28µM
CC1(C)CC(=O)C2=C(C1)OC(N)=C(C#N)C2c1ccccc1 (stereo not drawn)	i	i	i	i	i	14µM
O=C1OCCC1Sc1nnc(-c2cccs2)n1Cc1ccccc1 (stereo not drawn)	i	i	i	i	i	20µM
COc1cccc(-c2nnc3sc(-c4ccco4)nn23)c1	?	i	i	i	?	28µM
O=C1CCC(=O)N1c1ccc(CSc2nnnn2C2CCCCC2)cc1	i	i	i	i	i	?
O=C(NC1CCCCC1)C(c1ccc2ncccc2c1)N(Cc1ccc2c(c1)OCO2)C(=O)c1ccc2c(c1)OCCO2 (stereo not drawn)	i	i[10 µM]	nt	i	i	28µM
COc1ccc(NC(=O)c2nn(C34CC5CC(CC(C5)C3)C4)cc2[N+](=O)[O-])cc1	i	i[10 µM]	nt	i	i	0.28µM
Cc1cccc(N=Nc2c(C)nn(-c3ccccc3)c2N)c1C	15.8µM	i[10 µM]	nt	i	i	i
CCC(=O)N1CCc2cc(Br)cc(S(=O)(=O)N(C)c3ccc(OC)cc3OC)c21	nt	i	nt	i	i	i
Cc1ccc(C(=O)Oc2ccc(N3C(=O)CCC3=O)c(C)c2)cc1	nt	i[10 µM]	nt	i	i	i
Cc1cccc(Oc2coc3cc(OCC(=O)NC4CCCCC4)ccc3c2=O)c1	nt	nt	i	nt	nt	nt
N=C1C(c2ccccc2)=C(O)C2CCc3ccccc3N12 (stereo not drawn)	16µM	i	i	i	i	i
CC(C)S(=O)(=O)N1CCN(c2ccnc3cc(Cl)ccc23)CC1	nt	i[10 µM]	nt	i[9.22 µM]	nt	14µM
COc1ccc(Cl)cc1N1C(=N)SCC1=O	nt	i[10 µM]	nt	i[9.22 µM]	i	i
CC(=O)N1CCN(C(=S)c2ccc(Cl)cc2)CC1	25.1µM	i[10 µM]	i	i	i	17.8µM
O=C(O)c1ccccc1-c1c2cc(Br)c(=O)c(Br)c-2oc2c(Br)c(O)c(Br)cc12	nt	i	nt	10µM	nt	nt
CC(=O)c1ccc(NC(=O)CCOc2ccccc2)cc1	nt	nt	i	nt	nt	nt
O=C(c1sc2cccc(F)c2c1Cl)N1CCN(c2ncccn2)CC1	i	i[10 µM]	nt	i	i	28.2µM
Cc1ccc(C)c(N(CC(=O)N/N=C/c2ccc(-c3ccc([N+](=O)[O-])cc3)o2)S(=O)(=O)c2ccccc2)c1	i	i	i	i	?	?
O=C(C1=C[C@@H]2[C@H]3C(=O)N(c4cccc(Cl)c4)C(=O)[C@H]3[C@@H](C(=O)c3ccc(Cl)cc3)N2C=C1)c1ccccc1	i	i[10 µM]	nt	i	i	?
CCCN(C(=O)CCc1nc(-c2ccc(C)cc2)no1)c1ccc(OCC)cc1	nt	nt	i	nt	nt	nt
CCOC(=O)c1[nH]c2c(c1-c1ccc(OC)cc1)C(=O)CC(c1ccc(OC)c(OC)c1)C2 (stereo not drawn)	i	nt	nt	i	i	28µM
CCNc1ncc2nc(-c3ccc(F)cc3)c(=O)n(CCc3ccccc3)c2n1	nt	i	nt	nt	5.6µM	?
SMILES	HPGD inh	HTT cytoprotect	IMPase cell inh	HttQ103 aggreg	IMPase Li cell	ALDH1A1 inh
COc1ccc2c(c1)C(=O)[C@H](OC(=O)Nc1cc(OC)c(OC)c(OC)c1)[C@@H](c1ccc(OC)c(Br)c1)O2	i	i	nt	nt	i	i
Cc1cc(NC(=O)c2ccc(Br)c(S(=O)(=O)N3CCCC3)c2)no1	i	i[10 µM]	i[1.84 µM]	i	i	i
C=CCN1C(=O)C2(C(C(=O)c3ccc(C)o3)=C(O)C(=O)N2CCCN2CCOCC2)c2ccccc21 (stereo not drawn)	nt	i[0.074 µM]	i	i	nt	i
COc1cccc(Cn2c(=O)c(-c3ccc(F)cc3)nc3cnc(N(C)C)nc32)c1	nt	i	nt	nt	i	?
COc1ccc(C)cc1NC(=O)C(OC(=O)CNC(=O)c1cc(C)cc(C)c1)c1ccccc1 (stereo not drawn)	i	i[10 µM]	nt	i	i	?
CCOC(=O)N1CCN(S(=O)(=O)c2cc(C)c(C)cc2C)CC1	i	i[1.9 µM]	i	i	i	i
CC[C@H](C)[C@H](NC(N)=O)C(=O)Nc1ccc2c(c1)OCO2	nt	i	nt	i	i	i
O=c1[nH]c2ccc(N=Cc3c(O)ccc4cc(Br)ccc34)cc2[nH]1	i	i[10 µM]	nt	i	i	1µM
CCCCOC(=O)c1c(N)n(-c2ccc(OC)cc2OC)c2nc3ccccc3nc12	nt	nt	i	nt	nt	nt
O=c1ccn(C2OC(COP(=O)(O)OC3C(CO)OC(n4ccc(=O)[nH]c4=O)C3O)C(O)C2O)c(=O)[nH]1 (stereo not drawn)	nt	i	nt	i	nt	nt
COc1ccc(-c2nc3c(c4c2CC(C)OC4)CN(CCC(C)C)CC3)cc1 (stereo not drawn)	nt	i[10 µM]	nt	nt	nt	i[13.5 µM]
COc1ccc(NC(=O)CCCN2C(=O)/C(=C\c3ccco3)SC2=S)cc1	i	i[10 µM]	i	?	i	25.1µM
COc1cccc(Cn2c(=O)c(-c3ccc(F)cc3)nc3cnc(OC)nc32)c1	nt	i	nt	nt	i	?
O=C1/C(=C/c2ccc(O)cc2)SC(=S)N1CC1CCCO1 (stereo not drawn)	nt	i[10 µM]	nt	i[9.22 µM]	nt	nt
CCOC(=O)c1sc(NC(=O)CSc2nc(C)cc(-c3ccccc3)n2)c(C#N)c1C	7.1µM	i[10 µM]	i	i	i	3.2µM
CCOC(=O)c1ccc(NS(=O)(=O)c2ccc3c(c2)CCN3C(=O)CC)cc1	nt	nt	i	nt	nt	nt
COc1ccc(S(=O)(=O)N(CCO)c2ccccc2CN(C)C/C=C/c2ccc(Cl)cc2)cc1	nt	i	nt	nt	i	i
N#CCCN1CCN(C2=NC(=O)/C(=C\c3cccs3)S2)CC1	nt	i[10 µM]	nt	i	i	25.1µM
N[C@H](Cc1ccc(O)c(I)c1)C(=O)O	nt	i[1.9 µM]	nt	nt	nt	nt
O=C(CSc1nncc2ccccc12)N1CCCCC1	nt	i	nt	i	i	10µM
CC(C)OC(=O)c1c(NC(=O)C2c3ccccc3Oc3ccccc32)sc2c1CCCC2	nt	nt	i	nt	nt	nt
CCOC(=O)/C(=C/c1cn(C)c2ccccc12)NC(=O)c1ccccc1	nt	i[10 µM]	nt	i[9.22 µM]	nt	i
COC(=O)c1cccc2c1-c1ccccc1/C2=N/O	i	i	i	10µM	i	i
COc1ccc(-c2cnc(SCC(=O)Nc3ccc4c(c3)OCO4)n2Cc2ccco2)cc1	i	i[10 µM]	i	i	i	11µM
